Test results reported in PubChem BioAssay (Tox21).
Records with an inconclusive call do not appear. Entries that show only a call come without a potency. Unmarked numbers belong to inactive results. Activity calls are given as the source filed them. The call rests on the fitted dose curve.

These molecules were tested against Peroxisome proliferator-activated receptor delta (Homo sapiens) (UniProt Q03181) (assay: qHTS assay to identify small molecule agonists of the peroxisome proliferator-activated receptor delta (PPARd) signaling pathway (AID 743212)). Settings: HEK293H PPARd-UAS-bla, beta-lactamase FRET ratio, 17 h; series mostly up to 62.6 µM.
Source text: U.S. Tox21 Program National Center for Advancing Translational Sciences [NCATS] NIH Chemical Genomics Center [NCGC] U.S. Environmental Protection Agency [EPA] National Institutes of Environmental Health Sciences [NIEHS] National Toxicology Program [NTP] U.S. Food and Drug Administration [FDA] Tox21 Assay Overview: The peroxisome proliferator-activated receptors (PPARs) are lipid-activated transcription factors of the nuclear receptor superfamily with three distinct subtypes namely PPAR alpha, PPAR delta (PPARd) and PPAR gamma. All these subtypes heterodimerizes with Retinoid X receptor (RXR) and have different physiological functions. […] To identify the compounds that activate PPAR-delta signaling, GeneBLAzer PPAR delta UAS-bla HEK293H cell line (Invitrogen, Carlsbad, CA, USA) containing a beta-lactamase reporter gene under the control of an Upstream Activator Sequence (UAS) was used to screen the Tox21 compound library.
Tox21 Assay Protocol Summary: PPARd-bla cells were dispensed at 3000 cells/6uL/well in 1536-well black wall/clear bottom plates using a Multidrop Combi (Thermo Fisher Scientific, Waltham, MA) dispenser. After the assay plates were incubated at 37 C and 5% CO2 for 5 h, 23 nL of compounds dissolved in DMSO, positive controls or DMSO only was transferred to the assay plate by a Pintool station (Kalypsys, San Diego, CA). The assay plates were incubated at 37C for 17 h. After 1 uL of LiveBLAzerTM B/G FRET substrate was added using a Bioraptr Flying Reagent Dispenser (FRD) workstation (Beckman Coulter, Indianapolis, IN, USA), the plates were incubated at room temperature for 2 h, and fluorescence intensity was measured by an Envision plate reader (PerkinElmer, Shelton, CT).

Chain of Peroxisome proliferator-activated receptor delta (Homo sapiens) (Q03181 whole entry, looked up): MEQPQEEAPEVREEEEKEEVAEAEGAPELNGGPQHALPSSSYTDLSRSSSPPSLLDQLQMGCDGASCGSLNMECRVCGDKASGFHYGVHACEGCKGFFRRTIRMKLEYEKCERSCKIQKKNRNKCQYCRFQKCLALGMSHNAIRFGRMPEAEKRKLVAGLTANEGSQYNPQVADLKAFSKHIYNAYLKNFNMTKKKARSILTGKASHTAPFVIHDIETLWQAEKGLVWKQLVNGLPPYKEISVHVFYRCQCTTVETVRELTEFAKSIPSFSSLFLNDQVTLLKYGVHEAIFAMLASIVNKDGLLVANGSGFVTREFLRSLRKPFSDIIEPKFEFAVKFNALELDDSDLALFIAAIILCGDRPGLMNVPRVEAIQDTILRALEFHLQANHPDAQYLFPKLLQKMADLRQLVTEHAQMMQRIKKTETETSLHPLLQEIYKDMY

**Q.** With `O=C(Cl)c1ccc(C(=O)Cl)cc1` as the molecule, how does the Potency read?
**A.** inactive

**Q.** `Cc1ccc(C)c(S(=O)(=O)O)c1` was tested. Which Potency did it give?
**A.** inactive

**Q.** How did the Potency turn out when `Cc1ccc(Cl)cc1` was run?
**A.** inactive

**Q.** With `CCCCCNCCCCC` as the molecule, how does the Potency read?
**A.** inactive

**Q.** With `CC(=O)OC(C)(C)C1CC=C(C)CC1` (stereo not given) as the molecule, how does the Potency read?
**A.** inactive

**Q.** `CCCOCC(C)O` (stereo not given) was tested. Which Potency did it give?
**A.** inactive

**Q.** Which Potency does the source give for `CO[Si](CCCNCCN)(OC)OC` here?
**A.** inactive

**Q.** With `CCCCCCCCC(=O)O` as the molecule, how does the Potency read?
**A.** inactive

**Q.** Which Potency does the source give for `CC(=O)CC(=O)N(C)C` here?
**A.** inactive

**Q.** Which Potency does the source give for `CCCCCC(C)=O` here?
**A.** inactive

**Q.** With `CCc1cccc(CC)c1N` as the molecule, how does the Potency read?
**A.** inactive

**Q.** For `Cc1ccc(C(C)C)cc1`, which Potency is on record?
**A.** inactive

**Q.** How did the Potency turn out when `COC(=O)/C=C\C(=O)OC` was run?
**A.** inactive

**Q.** How did the activation turn out when `CCCCCCCCCCCC(=O)N(C)CC(=O)O` was run?
**A.** 0.0552% [at 5.95 µM]

**Q.** `Nc1cccc(N)n1` was tested. Which Potency did it give?
**A.** inactive

**Q.** `OC1CCCCC1` was tested. Which Potency did it give?
**A.** inactive

**Q.** With `Cc1nnc(NS(=O)(=O)c2ccc(N)cc2)s1` as the molecule, how does the Potency read?
**A.** inactive

**Q.** `CC(C=O)Cc1ccc(C(C)(C)C)cc1` (stereo not given) was tested. Which Potency did it give?
**A.** inactive

**Q.** With `Cc1cc(C)c(O)c(C)c1` as the molecule, how does the Potency read?
**A.** inactive

**Q.** For `CCCCCCCCO`, which Potency is on record?
**A.** inactive

**Q.** Which Potency does the source give for `CN1Cc2c(N)cccc2C(c2ccccc2)C1` (stereo not given) here?
**A.** inactive

**Q.** Which Potency does the source give for `CC(C)=CCC/C(C)=C/C=O` here?
**A.** inactive

**Q.** With `Cc1cc(CC(=O)O)n(C)c1C(=O)c1ccc(Cl)cc1` as the molecule, how does the Potency read?
**A.** inactive

**Q.** For `C1CCCNCC1`, which Potency is on record?
**A.** inactive

**Q.** Which Potency does the source give for `N#CCC(=O)O` here?
**A.** inactive

**Q.** `CC(O)CNCC(C)O` (stereo not given) was tested. Which Potency did it give?
**A.** inactive

**Q.** How did the Potency turn out when `C=C(CC(=O)O)C(=O)O` was run?
**A.** inactive

**Q.** With `CN=C(NC#N)NCCSCc1nc[nH]c1C` as the molecule, how does the Potency read?
**A.** inactive

**Q.** For `COc1cc(NC(=O)CC(C)=O)c(OC)cc1Cl`, which Potency is on record?
**A.** inactive

**Q.** With `Nc1cccc(C(F)(F)F)c1` as the molecule, how does the Potency read?
**A.** inactive

**Q.** How did the Potency turn out when `CCCCCCC(=O)O` was run?
**A.** inactive

**Q.** For `COc1ccc2cc3[n+](cc2c1OC)CCc1cc2c(cc1-3)OCO2`, which Potency is on record?
**A.** inactive

**Q.** With `CC1=CC(=O)CC(C)(C)C1` as the molecule, how does the Potency read?
**A.** inactive

**Q.** Which Potency does the source give for `CCc1cccc(O)c1` here?
**A.** inactive

**Q.** How did the Potency turn out when `CC(COCC(C)OC(=O)c1ccccc1)OC(=O)c1ccccc1` (stereo not given) was run?
**A.** inactive

**Q.** For `C=CC(C)(C)C`, which Potency is on record?
**A.** inactive

**Q.** Which Potency does the source give for `N[C@@H](Cc1cc(I)c(Oc2ccc(O)c(I)c2)c(I)c1)C(=O)O` here?
**A.** inactive

**Q.** For `C=CC(=O)NCOCCCC`, which Potency is on record?
**A.** inactive

**Q.** `Cc1cccc(C)c1[N+](=O)[O-]` was tested. Which Potency did it give?
**A.** inactive

**Q.** `CC(=O)C(C)C` was tested. Which Potency did it give?
**A.** inactive
